# From the supplement of paper PMC10849652
# The full data set covers some 7,900 targets. This sample favours those with a hit. About 0.6% of all pairs of compound and target were hits. A number with no mark means an inactive call.
# Experiments:
# Test in all cases: log2 fold change, soluble protein after heating vs DMSO (PISA); higher = thermal stabilisation; K562 cells, 10 uM, 30 min; active = over 0.2 and 3.5 SD of the protein, either way, in both replicates (recomputed)
# [1] = compound: C1=CC=C(C=C1)[C@H](COC2=CC3=C(C=C2)NC(=O)N3)NC(=O)C4=CC=CN(C4=O)CC5=CC(=C(C=C5)F)F
# Procedure, shortened: (§1)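 Soluble protein was quantified by TMTpro 16plex LC-MS/MS after channel sums were equalised. It was obtained as the supernatant after 21,000xg for 90 min from pooled aliquots of K562 cells (2×10^6 cells/mL, 10 μM compound, 30 min) heated for 3 min across 48°C-58°C and extracted in PBS with 0.5% NP-40 at 4°C. Thermal stability values are relative to control samples and come from duplicates. They are given as log2 fold changes.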
# [2] = compound: CC1=C(SC2=C1C(=N[C@H](C3=NN=C(N32)C)CC(=O)N)C4=CC=C(C=C4)Cl)C
# Procedure, shortened: as §1
# [3] = compound: CC1=C2C(=CC=C1)N=C(N(C2=O)C3=CC=CC=C3C)CN4C=NC5=C(N=CN=C54)N
# Procedure, shortened: as §1
# [4] = compound: Cc1sc2c(c1C)C(c1ccc(Cl)cc1)=N[C@@H](CC(=O)OC(C)(C)C)c1nnc(C)n1-2
# Procedure, shortened: as §1
# [5] = compound: c1ccc([C@@H]2C[C@H]2NC2CCNCC2)cc1
# Procedure, shortened: as §1
# Sequence of UniProt P53680 (P53680 whole entry, looked up): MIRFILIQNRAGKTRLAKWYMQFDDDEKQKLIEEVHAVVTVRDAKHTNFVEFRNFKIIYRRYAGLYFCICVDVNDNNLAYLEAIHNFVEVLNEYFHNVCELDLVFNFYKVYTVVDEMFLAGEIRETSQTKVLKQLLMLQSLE
# Sequence of UniProt P11310 (P11310 whole entry, looked up): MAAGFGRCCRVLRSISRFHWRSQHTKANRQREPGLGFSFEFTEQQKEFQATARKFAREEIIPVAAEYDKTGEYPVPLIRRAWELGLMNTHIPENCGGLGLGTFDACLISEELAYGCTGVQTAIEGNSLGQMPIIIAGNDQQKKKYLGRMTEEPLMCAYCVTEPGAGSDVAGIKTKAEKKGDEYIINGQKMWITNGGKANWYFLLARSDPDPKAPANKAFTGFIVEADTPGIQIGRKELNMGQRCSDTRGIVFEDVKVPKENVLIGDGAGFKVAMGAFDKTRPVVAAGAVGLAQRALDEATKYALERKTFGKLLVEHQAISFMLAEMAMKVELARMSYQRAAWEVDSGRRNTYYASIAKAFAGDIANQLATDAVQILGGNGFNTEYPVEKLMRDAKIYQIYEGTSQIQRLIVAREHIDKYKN
# Sequence of UniProt P78363 (P78363 whole entry, looked up): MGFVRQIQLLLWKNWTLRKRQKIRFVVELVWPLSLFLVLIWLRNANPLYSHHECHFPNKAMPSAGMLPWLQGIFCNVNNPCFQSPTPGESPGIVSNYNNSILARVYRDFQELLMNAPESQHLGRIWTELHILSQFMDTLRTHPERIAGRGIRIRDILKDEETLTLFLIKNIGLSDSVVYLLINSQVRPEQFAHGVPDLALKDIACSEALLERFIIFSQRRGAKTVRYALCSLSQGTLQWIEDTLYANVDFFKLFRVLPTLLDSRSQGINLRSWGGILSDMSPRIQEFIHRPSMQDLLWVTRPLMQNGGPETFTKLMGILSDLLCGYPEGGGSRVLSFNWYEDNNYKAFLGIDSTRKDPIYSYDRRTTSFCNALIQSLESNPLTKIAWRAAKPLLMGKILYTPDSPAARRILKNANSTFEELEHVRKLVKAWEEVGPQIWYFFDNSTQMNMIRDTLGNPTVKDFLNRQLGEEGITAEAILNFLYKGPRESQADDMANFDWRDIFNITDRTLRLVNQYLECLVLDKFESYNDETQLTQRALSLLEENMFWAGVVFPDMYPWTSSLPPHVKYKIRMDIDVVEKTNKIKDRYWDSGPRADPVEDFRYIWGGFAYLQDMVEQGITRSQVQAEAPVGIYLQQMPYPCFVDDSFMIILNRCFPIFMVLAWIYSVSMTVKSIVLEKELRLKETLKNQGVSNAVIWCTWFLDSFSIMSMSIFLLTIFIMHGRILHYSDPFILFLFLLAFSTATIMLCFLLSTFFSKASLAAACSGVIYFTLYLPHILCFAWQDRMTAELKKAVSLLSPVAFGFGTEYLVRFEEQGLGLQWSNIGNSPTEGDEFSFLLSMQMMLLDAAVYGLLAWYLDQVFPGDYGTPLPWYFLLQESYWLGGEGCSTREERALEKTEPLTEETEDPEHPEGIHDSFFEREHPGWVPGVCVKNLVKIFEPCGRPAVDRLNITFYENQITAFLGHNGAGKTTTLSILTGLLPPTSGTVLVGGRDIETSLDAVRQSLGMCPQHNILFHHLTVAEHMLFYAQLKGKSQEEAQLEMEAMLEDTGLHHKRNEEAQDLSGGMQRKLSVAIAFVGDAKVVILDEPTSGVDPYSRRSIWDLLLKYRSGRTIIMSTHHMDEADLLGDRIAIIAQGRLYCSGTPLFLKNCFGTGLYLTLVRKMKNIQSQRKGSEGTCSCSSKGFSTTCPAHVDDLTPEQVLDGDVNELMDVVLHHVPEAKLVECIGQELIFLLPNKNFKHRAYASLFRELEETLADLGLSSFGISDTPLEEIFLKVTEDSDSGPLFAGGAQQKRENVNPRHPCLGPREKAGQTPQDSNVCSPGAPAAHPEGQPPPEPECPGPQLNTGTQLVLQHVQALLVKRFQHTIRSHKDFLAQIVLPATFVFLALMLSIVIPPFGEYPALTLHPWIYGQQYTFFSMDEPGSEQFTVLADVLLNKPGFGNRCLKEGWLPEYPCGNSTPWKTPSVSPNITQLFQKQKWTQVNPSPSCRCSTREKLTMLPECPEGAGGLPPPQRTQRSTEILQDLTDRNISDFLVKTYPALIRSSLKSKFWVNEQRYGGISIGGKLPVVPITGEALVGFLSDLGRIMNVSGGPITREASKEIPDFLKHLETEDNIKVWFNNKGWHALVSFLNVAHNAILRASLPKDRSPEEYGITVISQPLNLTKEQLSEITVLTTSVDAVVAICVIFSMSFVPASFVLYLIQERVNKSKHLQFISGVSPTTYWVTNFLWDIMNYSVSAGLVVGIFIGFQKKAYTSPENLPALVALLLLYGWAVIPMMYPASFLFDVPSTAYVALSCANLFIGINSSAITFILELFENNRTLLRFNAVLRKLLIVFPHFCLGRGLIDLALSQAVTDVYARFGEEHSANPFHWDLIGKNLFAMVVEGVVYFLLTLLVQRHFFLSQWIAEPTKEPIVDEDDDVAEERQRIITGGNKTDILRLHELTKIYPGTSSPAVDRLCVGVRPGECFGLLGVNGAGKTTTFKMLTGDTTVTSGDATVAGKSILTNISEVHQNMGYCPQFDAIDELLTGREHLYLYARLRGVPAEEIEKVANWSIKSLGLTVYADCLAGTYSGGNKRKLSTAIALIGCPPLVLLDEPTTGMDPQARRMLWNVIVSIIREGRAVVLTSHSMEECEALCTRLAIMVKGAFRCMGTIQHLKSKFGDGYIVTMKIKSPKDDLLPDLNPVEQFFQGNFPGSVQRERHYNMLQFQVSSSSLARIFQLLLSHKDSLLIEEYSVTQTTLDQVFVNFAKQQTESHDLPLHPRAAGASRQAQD
# Sequence of UniProt P55196 (P55196 whole entry, looked up): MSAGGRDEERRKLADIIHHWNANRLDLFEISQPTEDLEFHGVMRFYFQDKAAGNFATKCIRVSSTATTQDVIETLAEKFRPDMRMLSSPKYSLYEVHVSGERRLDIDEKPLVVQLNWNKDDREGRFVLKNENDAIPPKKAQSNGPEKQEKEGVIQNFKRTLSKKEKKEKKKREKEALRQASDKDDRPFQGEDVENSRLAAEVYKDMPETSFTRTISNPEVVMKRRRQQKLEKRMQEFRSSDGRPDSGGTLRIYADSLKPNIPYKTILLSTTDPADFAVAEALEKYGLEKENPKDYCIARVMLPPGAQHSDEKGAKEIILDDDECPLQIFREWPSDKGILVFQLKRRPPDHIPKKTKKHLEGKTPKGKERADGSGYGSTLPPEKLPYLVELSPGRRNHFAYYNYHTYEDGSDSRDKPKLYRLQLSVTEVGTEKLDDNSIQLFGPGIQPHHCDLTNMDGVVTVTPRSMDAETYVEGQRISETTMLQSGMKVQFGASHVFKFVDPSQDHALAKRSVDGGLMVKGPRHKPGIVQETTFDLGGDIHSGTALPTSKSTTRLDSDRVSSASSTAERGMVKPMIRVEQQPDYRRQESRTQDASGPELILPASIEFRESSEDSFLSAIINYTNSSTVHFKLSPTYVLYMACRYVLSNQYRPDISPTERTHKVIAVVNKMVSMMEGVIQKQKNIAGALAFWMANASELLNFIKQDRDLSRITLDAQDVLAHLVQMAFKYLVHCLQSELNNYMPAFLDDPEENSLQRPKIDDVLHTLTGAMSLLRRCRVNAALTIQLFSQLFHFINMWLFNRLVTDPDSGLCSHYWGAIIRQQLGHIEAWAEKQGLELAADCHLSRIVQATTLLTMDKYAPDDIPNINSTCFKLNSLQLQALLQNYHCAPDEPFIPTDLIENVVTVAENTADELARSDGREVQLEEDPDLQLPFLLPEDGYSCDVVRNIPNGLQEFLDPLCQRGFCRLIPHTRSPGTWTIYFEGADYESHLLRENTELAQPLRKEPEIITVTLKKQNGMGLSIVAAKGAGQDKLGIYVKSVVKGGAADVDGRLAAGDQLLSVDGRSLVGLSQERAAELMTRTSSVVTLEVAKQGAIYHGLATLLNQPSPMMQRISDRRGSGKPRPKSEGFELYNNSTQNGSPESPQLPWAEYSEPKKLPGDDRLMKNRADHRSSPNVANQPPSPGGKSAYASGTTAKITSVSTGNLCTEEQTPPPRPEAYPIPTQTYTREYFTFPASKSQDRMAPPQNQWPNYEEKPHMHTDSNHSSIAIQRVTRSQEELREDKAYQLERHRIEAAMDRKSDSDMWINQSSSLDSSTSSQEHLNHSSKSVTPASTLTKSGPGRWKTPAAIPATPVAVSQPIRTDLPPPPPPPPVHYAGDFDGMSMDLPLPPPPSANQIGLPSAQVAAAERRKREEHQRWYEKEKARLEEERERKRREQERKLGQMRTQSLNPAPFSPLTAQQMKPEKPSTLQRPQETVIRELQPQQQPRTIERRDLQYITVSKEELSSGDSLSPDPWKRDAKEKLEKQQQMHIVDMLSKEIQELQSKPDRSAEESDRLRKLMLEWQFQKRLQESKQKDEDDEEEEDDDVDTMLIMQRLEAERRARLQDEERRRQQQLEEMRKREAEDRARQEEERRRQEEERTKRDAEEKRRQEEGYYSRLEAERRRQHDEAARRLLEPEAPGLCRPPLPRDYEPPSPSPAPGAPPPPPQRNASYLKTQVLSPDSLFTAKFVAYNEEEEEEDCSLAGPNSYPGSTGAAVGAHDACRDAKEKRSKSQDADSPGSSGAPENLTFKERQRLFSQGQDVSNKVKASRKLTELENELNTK
# Sequence of UniProt Q9BUT1 (Q9BUT1 whole entry, looked up): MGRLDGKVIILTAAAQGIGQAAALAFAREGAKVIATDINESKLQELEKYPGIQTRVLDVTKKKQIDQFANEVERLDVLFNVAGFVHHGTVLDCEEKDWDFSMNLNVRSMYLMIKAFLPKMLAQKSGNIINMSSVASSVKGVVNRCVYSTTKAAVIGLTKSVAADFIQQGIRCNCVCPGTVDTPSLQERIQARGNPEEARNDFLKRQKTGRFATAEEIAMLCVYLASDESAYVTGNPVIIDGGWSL
# Sequence of UniProt Q92934 (Q92934 whole entry, looked up): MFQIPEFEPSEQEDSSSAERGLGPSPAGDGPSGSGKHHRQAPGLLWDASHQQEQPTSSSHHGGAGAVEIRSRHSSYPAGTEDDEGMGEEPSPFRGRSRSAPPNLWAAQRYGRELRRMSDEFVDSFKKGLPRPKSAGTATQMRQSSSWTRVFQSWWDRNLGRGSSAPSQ
Target,log2 fold change [1],log2 fold change [2],log2 fold change [3],log2 fold change [4],log2 fold change [5]
ATP1A1 (UniProt P05023),0.009,0.051,-0.045,0,-0.01
ASH2L (UniProt Q9UBL3),0.016,-0.013,0.081,-0.031,0.005
AP2M1 (UniProt C9JTK4),-0.113,0.083,0.131,0.136,-0.076
AP2M1 (UniProt Q96CW1),-0.005,0.03,-0.013,0.006,0.009
BLOC1S3 (UniProt Q6QNY0),-0.048,0.084,0.088,-0.113,-0.06
BRIX1 (UniProt Q8TDN6),0.093,-0.349,-0.242,0.244,-0.007
ATP7B (UniProt P35670),0,0.094,0.014,0.022,0.076
AGPS (UniProt O00116),-0.046,0.081,0.079,-0.031,-0.051
ARMC10 (UniProt Q8N2F6),0.035,-0.017,-0.006,0.012,-0.009
ALDH2 (UniProt P05091),0.009,0.065,0.032,-0.043,-0.001
AKAP8L (UniProt Q9ULX6),-0.011,-0.186,0.054,-0.047,0.043
ATP5IF1 (UniProt Q9UII2),0.016,-0.087,-0.031,-0.013,-0.079
ADPRH (UniProt P54922),-0.035,–,0.344,-0.121,–
ANGEL1 (UniProt Q9UNK9),-0.256,–,-0.172,-0.042,–
ACTBL2 (UniProt Q562R1),-0.444,–,-0.201,–,–
BAP18 isoform 3 (UniProt Q8IXM2),–,–,–,0.041,–
ATOX1 (UniProt O00244),0.033,0.124,0.101,-0.153,0.008
AKAP8 (UniProt O43823),0.012,-0.03,0.105,-0.018,0.347 (active)
APOBEC3G (UniProt Q9HC16),0.089,–,0.436,0.147,–
ABCA4 (UniProt P78363),0.174,0.297,–,0.03,-0.128
AP2S1 (UniProt M0QZ21),–,–,–,-0.014,–
BAD (UniProt Q92934),-0.001,-0.042,-0.086,–,0.032
ACVR1 (UniProt Q04771),–,0.061,0.041,-0.218,0.072
ARMC8 isoform 6 (UniProt Q8IUR7),0.053,–,0.088,–,–

Target,log2 fold change [1],log2 fold change [2],log2 fold change [3],log2 fold change [4],log2 fold change [5]
AZI2 (UniProt Q9H6S1),0.034,–,-0.047,0.136,–
ASB6 (UniProt Q9NWX5),-0.065,–,0.178,–,–
AFDN isoform 1 (UniProt P55196),0.038,-0.119,0.029,–,0.177
BRMS1 (UniProt Q9HCU9),–,–,–,-0.011,–
AIF1 (UniProt P55008),-0.114,–,0.04,–,–
ACADM isoform 2 (UniProt P11310),0.007,0.024,-0.015,-0.016,-0.031
APLP2 (UniProt Q06481),0.003,-0.003,0,0.036,0.038
AUNIP isoform 2 (UniProt Q9H7T9),–,0.031,0.086,-0.001,-0.014
BAIAP2 isoform 4 (UniProt Q9UQB8),–,0.029,–,-0.206,0.151
ACTR3B (UniProt Q9P1U1),–,–,-0.002,0.173,–
AMD1 (UniProt P17707),-0.021,–,0.168,-0.164,–
AKNA (UniProt Q7Z591),–,0.071,–,–,0.206
APAF1 (UniProt O14727),–,0.031,0.112,–,0.055
"BRAF, A0A2R8Y8E0",–,–,–,0.162,–
ADD1 isoform 4 (UniProt P35611),-0.03,0.04,–,–,0.217
AP4S1 (UniProt Q9Y587),-0.077,0.133,0.069,–,0
ADD3 isoform 2 (UniProt Q9UEY8),–,-0.075,-0.038,0.007,0
AARSD1 (UniProt Q9BTE6),-0.081,-0.267,–,–,-0.068
BDH2 (UniProt Q9BUT1),-0.033,0.087,-0.213,–,0.12
ALDH2 isoform 2 (UniProt P05091),-0.092,–,0.379,0.074,–
ACSL6 isoform 1 (UniProt Q9UKU0),0.012,–,0.29,-0.009,–
AGAP3 isoform 4 (UniProt Q96P47),-0.08,-0.023,–,-0.006,0.05
AP2S1 (UniProt P53680),-0.013,-0.007,-0.036,0.037,0.043
ACSL4 (UniProt O60488),-0.08,0.1,0.132,0.025,-0.031
